ALOX12 inh: Primary qHTS assay for inhibitors of human arachidonate 12S-lipoxygenase (ALOX12): Round 2; Polyunsaturated fatty acid lipoxygenase ALOX12 (Homo sapiens), P18054; purified 12hLO, xylenol orange hydroperoxide absorbance; Potency, µM (doses to about 108 µM), hits mostly inhibitors; 580,000 tested, 1.1% active
Target sequence (P18054 whole entry, looked up): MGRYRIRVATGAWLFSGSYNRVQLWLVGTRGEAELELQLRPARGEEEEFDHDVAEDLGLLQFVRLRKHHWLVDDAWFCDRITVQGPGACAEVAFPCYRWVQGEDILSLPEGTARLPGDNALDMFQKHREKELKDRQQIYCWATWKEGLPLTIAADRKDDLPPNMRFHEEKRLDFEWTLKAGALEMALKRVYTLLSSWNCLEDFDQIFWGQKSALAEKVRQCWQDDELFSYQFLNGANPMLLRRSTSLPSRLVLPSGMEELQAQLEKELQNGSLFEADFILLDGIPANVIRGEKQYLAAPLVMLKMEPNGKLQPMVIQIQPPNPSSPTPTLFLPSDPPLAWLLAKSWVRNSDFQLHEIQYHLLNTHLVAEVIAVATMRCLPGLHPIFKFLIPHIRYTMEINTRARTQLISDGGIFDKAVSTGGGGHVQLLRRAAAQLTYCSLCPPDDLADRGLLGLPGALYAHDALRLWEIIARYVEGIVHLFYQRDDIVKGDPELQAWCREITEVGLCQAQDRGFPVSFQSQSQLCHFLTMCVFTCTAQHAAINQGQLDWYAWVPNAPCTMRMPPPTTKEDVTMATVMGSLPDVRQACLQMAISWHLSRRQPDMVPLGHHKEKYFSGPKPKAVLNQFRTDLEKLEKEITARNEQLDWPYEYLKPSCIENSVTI
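Hydroperoxide product was detected by ferrous iron/xylenol orange as the 573 to 405 nm absorbance ratio. Arachidonic acid at 40 uM (final) was turned over for 30 min at room temperature by 150 nM human 12hLO, pH 7.0 Hepes buffer, after 15 min compound preincubation.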
Gal4-VP16 FLuc: VP16 counterscreen qHTS for inhibitors of ROR gamma transcriptional activity; Potency, µM (highest dose often 53.6 µM), actives largely listed as inhibitors; 310,000 tested, 3.5% active; Drosophila S2 Gal4-VP16 UAS-luciferase, luminescence, 20 h;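 also: Gal4-VP16 expression switched on by copper sulfate through the metallothionein promoter; nearly all actives have a fitted effect of over 50% in size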
TDP1 cell CPT: qHTS for Inhibitors of human tyrosyl-DNA phosphodiesterase 1 (TDP1): qHTS in cells in presence of CPT | chicken DT40 Tdp1-/-;hTDP1 cells + 20 nM CPT, ATP luminescence, 48 h | Potency, µM (highest dose often 46.2 µM), usual class: inhibitors | 420,000 tested, 12% active | AID 686979, 2013; also: nearly all actives have a fitted effect of over 55% in size
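Chicken DT40 Tdp1-/- cells stably complemented with human TDP1 were seeded at 400 cells/well in medium containing 20 nM camptothecin, exposed to pin-transferred compounds, and grown at 37 °C for at least 48 hr. Viability was read as ATP luminescence.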
RORg inh: qHTS for inhibitors of ROR gamma transcriptional activity. Nuclear receptor ROR-gamma (Mus musculus), P51450. Drosophila S2 Gal4-RORgamma UAS-luciferase reporter, 20 h. Potency, µM (titrated, usually from 53.6 µM), most hits filed as inhibitors. 310,000 tested, 5.4% active. AID 2551, 2010; also: nearly all actives have a fitted effect of over 60% in size
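Read-out: Photinus luciferase luminescence; inhibitors lower reporter signal. Insect Schneider cells with Gal4-ROR gamma fusion under metallothionein promoter, UAS reporter; 700 uM final copper sulfate induction, 20 hr, ambient temperature.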
ELG1 DNA repair: qHTS screen for small molecules that inhibit ELG1-dependent DNA repair in human embryonic kidney (HEK293T) cells expressing luciferase-tagged ELG1; HEK293T ELG1-luciferase reporter, luminescence, 16 h; DNA damage induced by 5-fluorouridine; Potency, µM (doses to about 46.1 µM), hits mostly inhibitors; 330,000 tested, 2.3% active; AID 504467, 2011; also: nearly all actives have a fitted effect of over 55% in size
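Quantitative HTS, concentration-response format. 2,000 cells/well co-treated with 5-fluorouridine and compound, 16 hr in 5% CO2 at 37 °C; ONE-Glo luminescence read after 30 min.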
DT40 TDP1 no CPT: qHTS for Inhibitors of human tyrosyl-DNA phosphodiesterase 1 (TDP1): qHTS in cells in absence of CPT | DT40 Tdp1-/- hTDP1 cells, no CPT, ATP luminescence, 48 h | 420,000 tested, 15% active | Potency, µM (series often up to 46.2 µM), hits mostly inhibitors | AID 686978, 2013; also: nearly all actives have a fitted effect of over 55% in size
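Compound effects on proliferation are scored in DT40 Tdp1-/-;hTDP1 cells in the absence of CPT. ATP levels (CellTiter-Glo luminescence) are recorded after a ≥48 hr, 37 °C incubation.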
Large screens that a line does not name were inactive. In the library only some 15% were active in any assay of this set; here they are far more common. Calls follow the shape of the dose curve; as a rule, active = well fitted curve in the direction sought with a large enough effect; inconclusive = small, poorly fitted or top-dose-only effect, or another doubt; inactive = no such curve, though single readings can be large; an effect the other way counts as inactive or inconclusive.

C=C1C=C(C)n2ncc(C(=O)Nc3cccc4cnccc34)c2N1	TDP1 cell CPT 16µM, DT40 TDP1 no CPT 11µM (no result: ALOX12 inh, Gal4-VP16 FLuc, RORg inh, ELG1 DNA repair)
CCNC(=S)N(CCc1c(C)[nH]c2ccccc12)Cc1cccnc1	TDP1 cell CPT inconclusive, DT40 TDP1 no CPT inconclusive
CC(C)OC(=O)c1ccc(N2CCN(c3ccccc3F)CC2)nc1	TDP1 cell CPT inconclusive, ELG1 DNA repair inconclusive, DT40 TDP1 no CPT 18µM
O=C(Nc1cccc(-c2nc3ccccc3o2)c1)c1ccc(Br)o1	none (no result: Gal4-VP16 FLuc, TDP1 cell CPT, RORg inh, ELG1 DNA repair, DT40 TDP1 no CPT)
c1ccc(CN2CCCNCC2)cc1	none (no result: Gal4-VP16 FLuc, TDP1 cell CPT, RORg inh, ELG1 DNA repair, DT40 TDP1 no CPT)
C[C@@H]1CN([C@H](C)CO)C(=O)c2cc(NC(=O)Nc3ccc(F)cc3)ccc2O[C@@H](C)CCCCO[C@H]1CN(C)Cc1ccc(C(=O)O)cc1	none (no result: Gal4-VP16 FLuc, RORg inh, ELG1 DNA repair)
CC1C(=O)N(Cc2cn(CCC3OCCCO3)nn2)CCS(=O)(=O)N1Cc1ccc(-c2ccc(F)nc2)cc1 (configuration not stated)	TDP1 cell CPT inconclusive, DT40 TDP1 no CPT 13µM (no result: Gal4-VP16 FLuc, RORg inh, ELG1 DNA repair)
COc1ccc(OC)c(-c2cc(C(=O)N3CCN(c4ccccc4)CC3)no2)c1	TDP1 cell CPT inconclusive, DT40 TDP1 no CPT 20.6µM
O=C(c1ccc(S(=O)(=O)N2CCCC2)cc1)N1CCN(c2cccc(Cl)c2)CC1	TDP1 cell CPT 23µM, RORg inh inconclusive, DT40 TDP1 no CPT 18µM
COc1ccc2nc(C)c(C(=O)NCCCC(N)=O)cc2c1	none (no result: Gal4-VP16 FLuc, TDP1 cell CPT, RORg inh, ELG1 DNA repair, DT40 TDP1 no CPT)
CC(C)Cn1nc(NC(=O)c2cccc(Cl)c2)c2cc3ccccc3nc21	ALOX12 inh inconclusive, TDP1 cell CPT 15µM, DT40 TDP1 no CPT 8.2µM (no result: Gal4-VP16 FLuc, RORg inh, ELG1 DNA repair)
COc1ccc(CCN2C(=O)N(c3cccc(C)c3)C(=O)C2CC(=O)Nc2ccccc2)cc1OC (configuration not stated)	ALOX12 inh inconclusive, TDP1 cell CPT 23.1µM, DT40 TDP1 no CPT inconclusive (no result: Gal4-VP16 FLuc, RORg inh, ELG1 DNA repair)
Cc1cc(Cl)c(NC(=O)c2cccc(NC(=O)C(C)(C)C)c2)c2cccnc12	none (no result: Gal4-VP16 FLuc, TDP1 cell CPT, RORg inh, ELG1 DNA repair, DT40 TDP1 no CPT)
CCOc1ccccc1NC(=O)CSc1ncc2c(n1)-c1ccccc1N(CC)S2(=O)=O	TDP1 cell CPT 23.1µM, DT40 TDP1 no CPT 16.4µM (no result: Gal4-VP16 FLuc, RORg inh, ELG1 DNA repair)
COc1ccc(-c2nc(CCl)cs2)cc1OC	TDP1 cell CPT 4.6µM, DT40 TDP1 no CPT 12µM
Cc1ccc2oc(-c3cccc(F)c3)cc(=O)c2c1	none (no result: Gal4-VP16 FLuc, TDP1 cell CPT, RORg inh, ELG1 DNA repair, DT40 TDP1 no CPT)
Cc1c(C(=O)O)cccc1-n1cccc1	none (no result: Gal4-VP16 FLuc, TDP1 cell CPT, RORg inh, ELG1 DNA repair, DT40 TDP1 no CPT)
O=C1OC(c2ccco2)=N/C1=C\c1ccc(-c2cccc(C(F)(F)F)c2)o1	ALOX12 inh inconclusive, Gal4-VP16 FLuc inconclusive, TDP1 cell CPT inconclusive, DT40 TDP1 no CPT 23µM
O=C1OC(c2cccs2)=N/C1=C/c1ccc(-c2cccc(C(=O)O)c2)o1	ALOX12 inh inconclusive, TDP1 cell CPT inconclusive, ELG1 DNA repair inconclusive, DT40 TDP1 no CPT inconclusive
OC(CNC1CCCCCC1)COc1cccc2ccccc12 (configuration not stated)	ALOX12 inh inconclusive, TDP1 cell CPT 16µM, DT40 TDP1 no CPT 13µM
CCCN1CCN(C(=O)CC2CCN(C(=O)c3ccc4nc(-c5ccc(C)cc5)oc4c3)CC2)CC1	none (no result: Gal4-VP16 FLuc, TDP1 cell CPT, RORg inh, ELG1 DNA repair, DT40 TDP1 no CPT)
N#Cc1cc(C#N)c(N2CCN(c3ccccn3)CC2)nc1N	Gal4-VP16 FLuc inconclusive, TDP1 cell CPT inconclusive, RORg inh inconclusive, ELG1 DNA repair inconclusive, DT40 TDP1 no CPT 22µM
CC(C)=CCC/C(C)=C/COC=O	none (no result: Gal4-VP16 FLuc, TDP1 cell CPT, RORg inh, ELG1 DNA repair, DT40 TDP1 no CPT)
